Assay results: the supplement of paper PMC8728848
The full list was thinned out, with the strongest signals kept by preference.

Legend:
Experiment in all cases: glycan array binding signal (z-score within array); higher = stronger binding
Conditions in all cases: glycan notation: IUPAC condensed, linker removed
Fuc(a1-2)Gal(b1-3)GalNAc = target: Fuc(a1-2)Gal(b1-3)GalNAc
Summary of the method: (§1)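 The binding signal is a Z-score computed within each array and averaged over linkers. Arrays of the same protein sequence at different concentrations or buffers were also averaged together. Data originate from 3228 arrays in the Consortium for Functional Glycomics database, kept only where the protein sequence was available.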

[1] = target: Fuc(a1-2)Gal(b1-3)GalNAc(b1-3)Gal
Summary of the method: as §1

[2] = target: Fuc(a1-2)Gal(b1-3)GlcNAc(b1-3)[Fuc(a1-3)[Gal(b1-4)]GlcNAc(b1-6)]Gal(b1-4)Glc
Summary of the method: as §1

[3] = target: Fuc(a1-2)Gal(b1-4)GlcNAc(b1-3)Gal(b1-4)GlcNAc(b1-3)Gal(b1-4)GlcNAc
Summary of the method: as §1

Fuc(a1-2)Gal6S(b1-4)Glc = target: Fuc(a1-2)Gal6S(b1-4)Glc
Summary of the method: as §1

[4] = target: Gal(a1-3)Gal(b1-3)[Fuc(a1-4)]GlcNAc(b1-2)Man(a1-3)[Gal(a1-3)Gal(b1-3)[Fuc(a1-4)]GlcNAc(b1-2)Man(a1-6)]Man(b1-4)GlcNAc(b1-4)GlcNAc
Summary of the method: as §1

[5] = target: Gal(b1-3)Gal(b1-4)GlcNAc(b1-2)Man(a1-3)[Gal(b1-3)Gal(b1-4)GlcNAc(b1-2)Man(a1-6)]Man(b1-4)GlcNAc(b1-4)GlcNAc
Summary of the method: as §1

[6] = target: Gal(b1-3)GalNAc(b1-3)Gal(a1-4)Gal(b1-4)Glc
Summary of the method: as §1

[7] = target: Gal(b1-3)GalNAc(b1-4)Gal(b1-4)Glc
Summary of the method: as §1

[8] = target: Gal(b1-4)GlcNAc(a1-6)Gal(b1-4)GlcNAc
Summary of the method: as §1

[9] = target: Gal(b1-4)GlcNAc(b1-2)Man(a1-3)Man(b1-4)GlcNAc(b1-4)GlcNAc
Summary of the method: as §1

[10] = target: Gal(b1-4)GlcNAc(b1-2)[Gal(b1-4)GlcNAc(b1-4)]Man(a1-3)[Gal(b1-4)GlcNAc(b1-2)Man(a1-6)]Man(b1-4)GlcNAc(b1-4)GlcNAc
Summary of the method: as §1

[11] = target: Gal(b1-4)GlcNAc(b1-2)[Gal(b1-4)GlcNAc(b1-4)]Man(a1-3)[Gal(b1-4)GlcNAc(b1-2)[Gal(b1-4)GlcNAc(b1-6)]Man(a1-6)]Man(b1-4)GlcNAc(b1-4)GlcNAc
Summary of the method: as §1

Gal3S(b1-3)GlcNAc = target: Gal3S(b1-3)GlcNAc
Summary of the method: as §1

Gal3S(b1-4)GlcNAc6S = target: Gal3S(b1-4)GlcNAc6S
Summary of the method: as §1

[12] = target: Gal3S(b1-4)[Fuc(a1-3)]Glc6S
Summary of the method: as §1

GalNAc(a1-3)GalNAc = target: GalNAc(a1-3)GalNAc
Summary of the method: as §1

Glc(b1-6)Glc = target: Glc(b1-6)Glc
Summary of the method: as §1

GlcA(b1-3)GlcNAc = target: GlcA(b1-3)GlcNAc
Summary of the method: as §1

[13] = target: GlcNAc(a1-4)Gal(b1-4)GlcNAc(b1-3)Gal(b1-4)Glc
Summary of the method: as §1

GlcNAc(b1-6)GalNAc = target: GlcNAc(b1-6)GalNAc
Summary of the method: as §1

[14] = target: Neu5Ac(a2-3)Gal(b1-3)GalNAc6S
Summary of the method: as §1

[15] = target: Neu5Ac(a2-3)Gal(b1-3)GlcNAc(b1-3)Gal(b1-4)GlcNAc
Summary of the method: as §1

[16] = target: Neu5Ac(a2-3)Gal(b1-3)GlcNAc6S
Summary of the method: as §1

[17] = target: Neu5Ac(a2-3)Gal(b1-4)GlcNAc(b1-2)Man(a1-3)[GlcNAc(b1-2)Man(b1-4)GlcNAc(b1-2)Man(a1-6)]Man(b1-4)GlcNAc(b1-4)GlcNAc
Summary of the method: as §1

[18] = target: Neu5Ac(a2-3)Gal(b1-4)[Fuc(a1-3)]GlcNAc(b1-6)[Gal(b1-3)]GalNAc
Summary of the method: as §1

[19] = target: Neu5Ac(a2-3)Gal6S(b1-4)[Fuc(a1-3)]GlcNAc
Summary of the method: as §1

[20] = target: Neu5Ac(a2-3)GalNAc(b1-4)GlcNAc
Summary of the method: as §1

[21] = target: Neu5Ac(a2-3)[GalNAc(b1-4)]Gal(b1-4)Glc
Summary of the method: as §1

Neu5Ac(a2-6)Gal = target: Neu5Ac(a2-6)Gal
Summary of the method: as §1

[22] = target: Neu5Ac(a2-6)Gal(b1-4)GlcNAc(b1-3)Gal(b1-3)GlcNAc
Summary of the method: as §1

[23] = target: Neu5Ac(a2-6)Gal(b1-4)GlcNAc6S
Summary of the method: as §1

[24] = target: Neu5Ac(a2-8)Neu5Ac(a2-8)Neu5Ac
Summary of the method: as §1

[25] = target: Neu5Ac9Ac(a2-6)Gal(b1-4)GlcNAc
Summary of the method: as §1

B1: Gal 1 (Canis lupus) (protein)
chain: MACGLVASNLSLKPGQCLRVQCEVVPEAKSFVLNLGKDGDNLCLHFNPRFEAHGDVNTIVCNSKDGGAWGEELRESAFPFQPGTVTEVCISFDQADLTIKLPDGYTFKFPNRLNLEAISYLAADGDMKIKCLAFD
glycan array binding signal (z-score) (Fuc(a1-2)Gal(b1-3)GalNAc): -0.289
glycan array binding signal (z-score) [1]: -0.33
glycan array binding signal (z-score) [2]: 0.066
glycan array binding signal (z-score) [3]: 0.432
glycan array binding signal (z-score) (Fuc(a1-2)Gal6S(b1-4)Glc): -0.234
glycan array binding signal (z-score) [4]: -0.274
glycan array binding signal (z-score) [5]: 6.47
glycan array binding signal (z-score) [6]: -0.328
glycan array binding signal (z-score) [7]: -0.297
glycan array binding signal (z-score) [8]: 2.97
glycan array binding signal (z-score) [9]: 1.75
glycan array binding signal (z-score) [10]: 5.5
glycan array binding signal (z-score) [11]: 6.78
glycan array binding signal (z-score) (Gal3S(b1-3)GlcNAc): 3.33
glycan array binding signal (z-score) (Gal3S(b1-4)GlcNAc6S): 4.69
glycan array binding signal (z-score) [12]: -0.286
glycan array binding signal (z-score) (GalNAc(a1-3)GalNAc): -0.323
glycan array binding signal (z-score) (Glc(b1-6)Glc): -0.343
glycan array binding signal (z-score) (GlcA(b1-3)GlcNAc): -0.294
glycan array binding signal (z-score) [13]: -0.318
glycan array binding signal (z-score) (GlcNAc(b1-6)GalNAc): -0.33
glycan array binding signal (z-score) [14]: -0.333
glycan array binding signal (z-score) [15]: 1.66
glycan array binding signal (z-score) [16]: -0.31
glycan array binding signal (z-score) [17]: 3.31
glycan array binding signal (z-score) [18]: -0.244
glycan array binding signal (z-score) [19]: -0.322
glycan array binding signal (z-score) [20]: -0.307
glycan array binding signal (z-score) [21]: -0.292
glycan array binding signal (z-score) (Neu5Ac(a2-6)Gal): -0.257
glycan array binding signal (z-score) [22]: -0.32
glycan array binding signal (z-score) [23]: -0.332
glycan array binding signal (z-score) [24]: -0.324
glycan array binding signal (z-score) [25]: -0.303
